The source of these data is PubChem BioAssay (EPA / NIEHS).

Conditions in all cases: mRNA level, 48 h; actives raise or lower the signal
Read-out in test [1]: Cytochrome P450 (CYP2B6), CYP2B6 (gene 1555)
The test is described as follows: LTEA_HepaRG_CYP2B6: Life Technologies and Expression Analysis (LTEA) Assay for Cytochrome P450 (CYP2B6) using HepaRG (AID 2283481). The procedure, abridged:
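HepaRG cells plated 48 h, switched to serum-free induction medium, then dosed 48 h (8 points, half-log from 100 uM, 0.5% DMSO). RNA isolated; CYP2B6 expression measured by qRT-PCR; gain or loss fitted relative to DMSO.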

Read-out in test [2]: Cytochrome P450 2C19 (Homo sapiens) (UniProt P33261)
Briefly: LTEA_HepaRG_CYP2C19: Life Technologies and Expression Analysis (LTEA) Assay for CYP2C19 using HepaRG (AID 2283482). The procedure, abridged:
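Transcript levels of CYP2C19 were quantified by qRT-PCR after HepaRG cells were treated for 48 hours with test chemicals up to 100 uM (eight half-log concentrations, 0.5% DMSO vehicle). Gain or loss of signal was fitted relative to DMSO.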

Read-out in a further test: CYP2C8 (gene 1558)
The test is described as follows: LTEA_HepaRG_CYP2C8: Life Technologies and Expression Analysis (LTEA) Assay for CYP2C8 using HepaRG (AID 2283483). In outline:
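Differentiated HepaRG cells in serum-free induction medium exposed 48 h in duplicate to 8 half-log concentrations from 100 uM in 0.5% DMSO. CYP2C8 mRNA by qRT-PCR normalized to ACTB, GAPDH, POLR2A; bidirectional fit versus DMSO.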

Read-out in the next test: CYP2C9 (gene 1559)
The test is described as follows: LTEA_HepaRG_CYP2C9: Life Technologies and Expression Analysis (LTEA) Assay for CYP2C9 using HepaRG (AID 2283484). The procedure, abridged:
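Differentiated human HepaRG cells in serum-free induction medium were exposed 48 h to chemicals in 8-point half-log series from 100 uM (0.5% DMSO), in duplicate. CYP2C9 mRNA was measured by qRT-PCR, normalized to ACTB/GAPDH/POLR2A, with bidirectional fitting versus DMSO.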

Read-out in the next test: CYP4A11 (gene 1579)
Briefly: LTEA_HepaRG_CYP4A11: Life Technologies and Expression Analysis (LTEA) Assay for CYP4A11 using HepaRG (AID 2283486). The procedure, abridged:
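HepaRG, 48 h chem exposure, 8 conc (100 uM top, half-log), 0.5% DMSO vehicle; qRT-PCR readout, housekeeping-gene normalized; bidirectional curve fit vs DMSO baseline.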

Read-out in test [3]: Cytochrome P450 3A4 (Homo sapiens) (UniProt P08684)
Briefly: LTEA_HepaRG_CYP3A4: Life Technologies and Expression Analysis (LTEA) Assay for CYP3A4 using HepaRG (AID 2283487). The procedure, abridged: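 Differentiated HepaRG cells, plated 48 h, then dosed 48 h in serum-free induction medium with 0.5% DMSO, 8 half-log concentrations up to 100 uM, duplicate. CYP3A4 mRNA by qRT-PCR, normalized to ACTB/GAPDH/POLR2A; bidirectional fit versus DMSO.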

Read-out in test [4]: DNA damage-inducible transcript 3 (DDIT3), DDIT3 (gene 1649)
Briefly: LTEA_HepaRG_DDIT3: Life Technologies and Expression Analysis (LTEA) Assay for DNA damage-inducible transcript 3 (DDIT3) using HepaRG (AID 2283488). The procedure, abridged: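 HepaRG cells, 48 h after plating, exposed 48 h in serum-free induction medium to 8 half-log concentrations up to 100 uM in 0.5% DMSO, in duplicate. DDIT3 mRNA measured by TaqMan qRT-PCR, normalized to ACTB, GAPDH and POLR2A. Fitted bidirectionally against DMSO.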

Read-out in test [5]: Pro-epidermal growth factor (Homo sapiens) (UniProt P01133)
Briefly: LTEA_HepaRG_EGF: Life Technologies and Expression Analysis (LTEA) Assay for Epidermal growth factor (EGF) using HepaRG (AID 2283489). In outline: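 HepaRG, 48 h dosing, 100 uM top, half-log x8, 0.5% DMSO. Readout: TaqMan qRT-PCR (Fluidigm array), housekeeping-normalized. Gain or loss of signal fit vs DMSO.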

Read-out in test [6]: Ezrin (EZR), EZR (gene 7430)
The test is described as follows: LTEA_HepaRG_EZR: Life Technologies and Expression Analysis (LTEA) Assay for Ezrin (EZR) using HepaRG (AID 2283491). In outline: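 EZR transcript levels came from Fluidigm qRT-PCR and were normalized to three housekeeping genes after 48 h chemical exposure of HepaRG cells. Dosing used an 8-point half-log series with a 100 uM top concentration in 0.5% DMSO, tested in duplicate; both directions were fitted versus vehicle.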

Read-out in test [7]: Cytochrome P450 3A7 (Homo sapiens) (UniProt P24462)
The test is described as follows: LTEA_HepaRG_CYP3A7: Life Technologies and Expression Analysis (LTEA) Assay for CYP3A7 using HepaRG (AID 2283492). The procedure, abridged: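 Human HepaRG liver cells, 48 h post-plating, switched to serum-free induction medium and exposed in duplicate for 48 h. Dosing: 100 uM top, half-log dilutions, 8 points, 0.5% DMSO vehicle. Read-out: CYP3A7 mRNA, gain or loss fitted against DMSO baseline.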

Read-out in a further test: CYP3A5 (gene 1577)
The test is described as follows: LTEA_HepaRG_CYP3A5: Life Technologies and Expression Analysis (LTEA) Assay for CYP3A5 using HepaRG (AID 2283493). The procedure, abridged: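 HepaRG cells, plated 48 h then in serum-free induction medium, dosed in duplicate for 48 h with eight half-log concentrations up to 100 uM in 0.5% DMSO. Gene mRNA by Fluidigm TaqMan qRT-PCR, normalized to ACTB, GAPDH, POLR2A.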

Read-out in test [8]: Fatty Acid-Binding Protein 1 (FABP1), FABP1 (gene 2168)
Briefly: LTEA_HepaRG_FABP1: Life Technologies and Expression Analysis (LTEA) Assay for Fatty Acid-Binding Protein 1 (FABP1) using HepaRG (AID 2283494). The procedure, abridged:
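Differentiated human HepaRG cells exposed 48 h in serum-free induction medium to eight half-log concentrations up to 100 uM (0.5% DMSO), duplicate. FABP1 mRNA by qRT-PCR, normalised to ACTB, GAPDH, POLR2A; bidirectional fitting against DMSO.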

Read-out in test [9]: Cytochrome P450 4A22 (Homo sapiens) (UniProt Q5TCH4)
Briefly: LTEA_HepaRG_CYP4A22: Life Technologies and Expression Analysis (LTEA) Assay for Cytochrome P450 4A22 (CYP4A22) using HepaRG (AID 2283495). The procedure, abridged:
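Readout is CYP4A22 transcript induction or loss, quantified by qRT-PCR and normalized to ACTB, GAPDH and POLR2A. Human HepaRG cells receive test chemicals for 48 h at eight half-log concentrations from 100 uM in 0.5% DMSO.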

Read-out in test [10]: Cytochrome P450 7A1 (Homo sapiens) (UniProt P22680)
Briefly: LTEA_HepaRG_CYP7A1: Life Technologies and Expression Analysis (LTEA) Assay for Cytochrome P450 7A1 (CYP7A1) using HepaRG (AID 2283496). In outline: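 HepaRG cells plated 48 h, then switched to serum-free induction medium and exposed in duplicate for 48 h to 8-point half-log series from 100 uM in 0.5% DMSO. CYP7A1 mRNA by qRT-PCR (TaqMan), normalized to ACTB/GAPDH/POLR2A; bidirectional fit versus DMSO.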

Read-out in test [11]: Glutathione S-Transferase (GSTA2), GSTA2 (gene 2939)
The test is described as follows: LTEA_HepaRG_GSTA2: Life Technologies and Expression Analysis (LTEA) Assay for Glutathione S-Transferase (GSTA2) using HepaRG (AID 2283497). The procedure, abridged: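 Differentiated human HepaRG cells were exposed in duplicate for 48 h in serum-free induction medium, 8 points from 100 uM top in half-log steps, 0.5% DMSO. GSTA2 mRNA was measured by TaqMan qRT-PCR, normalized to ACTB, GAPDH and POLR2A; bidirectional fit versus DMSO.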

Read-out in test [12]: Glutamate-cysteine ligase catalytic (GCLC), GCLC (gene 2729)
Briefly: LTEA_HepaRG_GCLC: Life Technologies and Expression Analysis (LTEA) Assay for Glutamate-cysteine ligase catalytic (GCLC) using HepaRG (AID 2283498). In outline:
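Differentiated HepaRG cells exposed 48 h in serum-free induction medium, eight-point half-log series topping at 100 uM in 0.5% DMSO, duplicates. GCLC mRNA by qRT-PCR normalized to ACTB, GAPDH and POLR2A, fitted bidirectionally versus DMSO.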

Read-out in test [13]: Glutamate-cysteine ligase regulatory (GCLM), GCLM (gene 2730)
The test is described as follows: LTEA_HepaRG_GCLM: Life Technologies and Expression Analysis (LTEA) Assay for Glutamate-cysteine ligase regulatory (GCLM) using HepaRG (AID 2283500). In outline:
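Differentiated HepaRG cells exposed 48 h in serum-free induction medium to eight half-log concentrations up to 100 uM (0.5% DMSO). GCLM mRNA by TaqMan qRT-PCR, normalized to ACTB, GAPDH and POLR2A; bidirectional fit versus DMSO.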

Read-out in test [14]: growth arrest and DNA damage 45 (GADD45G), GADD45G (gene 10912)
The test is described as follows: LTEA_HepaRG_GADD45G: Life Technologies and Expression Analysis (LTEA) Assay for growth arrest and DNA damage 45 (GADD45G) using HepaRG (AID 2283499). In outline: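 Gain or loss of GADD45G mRNA, quantified by TaqMan qRT-PCR against three housekeeping genes, is fitted in both directions relative to 0.5% DMSO. Human HepaRG cultures receive test chemical for 48 h at up to 100 uM.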

Read-out in the next test: CYP2E1 (gene 1571)
Briefly: LTEA_HepaRG_CYP2E1: Life Technologies and Expression Analysis (LTEA) Assay for CYP2E1 using HepaRG (AID 2283485). In outline:
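HepaRG cells, plated 48 h, then exposed 48 h in serum-free induction medium to eight half-log concentrations from 100 uM in 0.5% DMSO, duplicate. CYP2E1 mRNA by qRT-PCR, normalized to ACTB/GAPDH/POLR2A; bidirectional fit versus DMSO.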

Molecules are shown by their SMILES. Active and inactive are the calls of the source. How the source made its calls: active means hit-call score of the fitted dose curve at least 0.9, where 1 is the maximum; inactive means score below 0.9.

Sequence of Cytochrome P450 3A7 (Homo sapiens) (P24462 whole entry, looked up): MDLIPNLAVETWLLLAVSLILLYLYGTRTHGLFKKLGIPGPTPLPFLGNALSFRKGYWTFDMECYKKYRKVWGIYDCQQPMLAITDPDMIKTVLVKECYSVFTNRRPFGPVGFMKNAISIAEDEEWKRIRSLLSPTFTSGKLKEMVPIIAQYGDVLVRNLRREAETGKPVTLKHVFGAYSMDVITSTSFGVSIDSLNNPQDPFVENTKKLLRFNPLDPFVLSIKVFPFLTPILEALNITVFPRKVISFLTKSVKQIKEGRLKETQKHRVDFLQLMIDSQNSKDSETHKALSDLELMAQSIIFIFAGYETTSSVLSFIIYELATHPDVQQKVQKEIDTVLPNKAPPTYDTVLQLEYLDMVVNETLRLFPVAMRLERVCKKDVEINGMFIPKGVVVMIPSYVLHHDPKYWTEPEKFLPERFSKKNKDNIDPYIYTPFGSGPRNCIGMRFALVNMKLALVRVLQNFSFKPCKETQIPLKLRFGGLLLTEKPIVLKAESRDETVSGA
Sequence of Cytochrome P450 2C19 (Homo sapiens) (P33261 whole entry, looked up): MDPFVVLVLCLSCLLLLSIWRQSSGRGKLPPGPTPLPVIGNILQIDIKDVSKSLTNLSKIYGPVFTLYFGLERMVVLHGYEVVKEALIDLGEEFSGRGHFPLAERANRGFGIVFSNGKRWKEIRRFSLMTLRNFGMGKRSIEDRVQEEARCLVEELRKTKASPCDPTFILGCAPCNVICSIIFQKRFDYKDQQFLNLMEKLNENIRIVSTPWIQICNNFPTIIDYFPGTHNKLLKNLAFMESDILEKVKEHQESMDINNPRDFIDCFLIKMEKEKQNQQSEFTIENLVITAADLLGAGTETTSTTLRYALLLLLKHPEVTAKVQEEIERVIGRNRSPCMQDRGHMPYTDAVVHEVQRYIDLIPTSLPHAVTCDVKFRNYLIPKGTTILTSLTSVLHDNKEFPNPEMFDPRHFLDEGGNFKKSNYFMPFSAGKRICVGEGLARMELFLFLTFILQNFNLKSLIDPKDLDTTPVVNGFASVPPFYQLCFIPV
Sequence of Cytochrome P450 3A4 (Homo sapiens) (P08684 whole entry, looked up): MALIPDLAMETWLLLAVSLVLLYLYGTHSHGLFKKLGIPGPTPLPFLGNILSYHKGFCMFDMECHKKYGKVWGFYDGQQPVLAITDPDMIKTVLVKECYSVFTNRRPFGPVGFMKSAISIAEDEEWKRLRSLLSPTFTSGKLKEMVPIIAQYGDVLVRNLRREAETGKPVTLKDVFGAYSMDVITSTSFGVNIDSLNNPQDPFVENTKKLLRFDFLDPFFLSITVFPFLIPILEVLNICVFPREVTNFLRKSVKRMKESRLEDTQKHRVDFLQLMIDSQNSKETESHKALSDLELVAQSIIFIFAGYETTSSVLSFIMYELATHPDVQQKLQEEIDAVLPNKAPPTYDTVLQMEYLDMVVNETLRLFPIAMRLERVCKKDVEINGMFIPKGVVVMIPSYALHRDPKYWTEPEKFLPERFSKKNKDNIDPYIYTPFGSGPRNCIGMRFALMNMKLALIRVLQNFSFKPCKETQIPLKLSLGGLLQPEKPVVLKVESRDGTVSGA

What is called AC50 is the midpoint of the concentration-response curve, whichever way the signal moves. On to `C[C@@H](Oc1ccc(CNC(=O)c2cccnc2Oc2ccc3c(c2)OCO3)c(F)c1)C(=O)O`, for which the compound was called inactive (in test [1]; in test [2]; with CYP2C8 (gene 1558); with CYP2C9 (gene 1559); in test [3]; in [4]). Moreover, the compound was classed as inactive (in test [5]; in test [6]; in test [7]; with CYP3A5 (gene 1577); in test [10]; in [11]). Besides, the call in test [12] and in test [13] was inactive. Moreover, the AC50 with CYP4A11 (gene 1579) is 28.5 µM (active); in test [8], 50 µM (active); in [9], 28.6 µM (active).

With `CC1(C)C(=O)N(Cl)C(=O)N1Cl`, the compound was called inactive (in test [1]; in test [2]; with CYP2C8 (gene 1558); with CYP2C9 (gene 1559); in test [3]; in [4]). Also, the compound was classed as inactive (in test [5]; in [6]; in test [7]; with CYP3A5 (gene 1577); in [8]; in test [9]). Further, the outcome in [10], in [11], in test [12], in [14] and in [13] was inactive.

On to `O=C1CN(N=Cc2ccc([N+](=O)[O-])o2)C(=O)N1`, for which the AC50 was 50 µM (active) in test [1]; 50 µM (active) in the test with CYP2C8 (gene 1558); 52.7 µM (active) with CYP2E1 (gene 1571); 45.7 µM (active) with CYP4A11 (gene 1579); 80.7 µM (active) in test [4]; 41.9 µM (active) in test [8]. The AC50 was 44.3 µM (active) in test [9]; 22.2 µM (active) in [10]; 81.8 µM (active) in test [11]; 71.6 µM (active) in test [14]; 72.5 µM (active) in test [13]. Also, the call (in [2]; in test [5]; in test [6]; in test [7]; with CYP3A5 (gene 1577); in test [12]) was inactive.
